14 molecules from PubChem BioAssay (Tox21) can be followed below.

The structures appear in SMILES notation. Unmarked numbers belong to inactive results. Inconclusive results are not listed. The source made the active and inactive calls. The call rests on the fitted dose curve; in most records, active means well fitted curve in the direction sought with a large enough effect in the repeat runs; inconclusive means weak or mixed curves; inactive means no such curve, though single readings can be large; an effect the other way counts as inactive or inconclusive.

A short description of assay [1]: qHTS RealTime-Glo MT Cell Viability Assay in HepG2 cells - 40 hour (AID 1224870). Further: nearly all actives have a fitted effect of over 50% in size. In a few lines: (§1)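 HepG2 cells (600/well) mixed with RealTime-Glo MT reagent, settled 5 h at 37 C/5% CO2 before compound addition. Nonlytic NanoLuc luminescence from viable-cell prosubstrate reduction read repeatedly during 40 h treatment at 37 C.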
Assay [2] in a line: A CellTox Green Cytotoxicity Assay to monitor cytotoxicity in HEK293 cells - 40 hour (AID 1224871). Further: nearly all actives have a fitted effect of over 45% in size. A digest of the protocol: (§2)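 Fluorescence intensity, read at 0, 8, 16, 24, 32 and 40 h of compound treatment, reflected dye binding to DNA of dead HEK293 cells; compounds (23 nL, DMSO) were added 5 h after plating cells with reagent.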
The nature of assay [3]: qHTS RealTime-Glo MT Cell Viability Assay in HEK293 cells - 16 hour (AID 1224872). Further: top concentration of the series differs between compounds; nearly all actives have a fitted effect of over 50% in size. In a few lines: (§3)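 Tox21 10K qHTS, HEK293, 600 cells/well, RealTime-Glo reagent co-dispensed with cells; 5 h preincubation, compound by pintool, 37 C, luminescence at 0–40 h.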
(In general: qHTS replaces the single test concentration by a dilution series.)

Assay [4] is described as follows: qHTS RealTime-Glo MT Cell Viability Assay in HEK293 cells - 40 hour (AID 1224874). Further: nearly all actives have a fitted effect of over 50% in size. As to conditions: RealTime-Glo luminescence; max response: stronger effect = lower value. A digest of the protocol:
(§4)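 Viable HEK293 cells reduce a cell-permeant prosubstrate; the product diffuses out and is consumed by NanoLuc in the medium to give light. Compounds went in after a 5 h incubation and plates were read over the treatment course.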

A short description of assay [5]: A CellTox Green Cytotoxicity Assay to monitor cytotoxicity in HEK293 cells - 24 hour (AID 1224875). Further: series mostly up to about 77 µM; nearly all actives have a fitted effect of over 45% in size. In a few lines: as §2
The nature of assay [6]: A CellTox Green Cytotoxicity Assay to monitor cytotoxicity in HepG2 cells - 16 hour (AID 1224876). Further: nearly all actives have a fitted effect of over 45% in size. A digest of the protocol:
(§5)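 Using 1536-well format, dye-containing HepG2 suspension was seeded, allowed 5 h at 37 C/5% CO2, dosed by pintool with compounds, positive and negative controls, and imaged for fluorescence across 40 h.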

The nature of assay [7]: A CellTox Green Cytotoxicity Assay to monitor cytotoxicity in HepG2 cells - 24 hour (AID 1224878). Further: nearly all actives have a fitted effect of over 45% in size. In a few lines: as §5
A short description of assay [8]: A CellTox Green Cytotoxicity Assay to monitor cytotoxicity in HepG2 cells - 40 hour (AID 1224879). Further: nearly all actives have a fitted effect of over 40% in size. Further: potency means the concentration at half of the fitted maximal effect. A digest of the protocol: as §5
A short description of assay [9]: qHTS RealTime-Glo MT Cell Viability Assay in HEK293 cells - 0 hour (AID 1224880). In a few lines: as §4
Assay [10] in a line: A CellTox Green Cytotoxicity Assay to monitor cytotoxicity in HEK293 cells - 32 hour (AID 1224881). Further: nearly all actives have a fitted effect of over 40% in size. In a few lines:
as §2

A short description of assay [11]: A CellTox Green Cytotoxicity Assay to monitor cytotoxicity in HepG2 cells - 0 hour (AID 1224882). Further: nearly all actives have a fitted effect of over 35% in size. In a few lines:
as §5

Assay [12] can be described thus: A CellTox Green Cytotoxicity Assay to monitor cytotoxicity in HepG2 cells - 32 hour (AID 1224883). Further: nearly all actives have a fitted effect of over 50% in size. In a few lines: as §5
Assay [13] can be described thus: A CellTox Green Cytotoxicity Assay to monitor cytotoxicity in HEK293 cells - 8 hour (AID 1224884). Further: nearly all actives have a fitted effect of over 35% in size. In a few lines:
as §2

A short description of assay [14]: qHTS RealTime-Glo MT Cell Viability Assay in HEK293 cells - 24 hour (AID 1224886). A digest of the protocol:
as §3

Assay [15] in a line: qHTS RealTime-Glo MT Cell Viability Assay in HEK293 cells - 8 hour (AID 1224887). A digest of the protocol: as §4
Assay [16] can be described thus: qHTS RealTime-Glo MT Cell Viability Assay in HepG2 cells - 0 hour (AID 1224889). Further: nearly all actives have a fitted effect of over 50% in size. In a few lines:
(§6)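 Cells + NanoLuc/prosubstrate dispensed (600 cells/well) → 5 h at 37 C/5% CO2 → compounds in DMSO transferred → 40 h incubation at 37 C, luminescence read at 0, 8, 16, 24, 32, 40 h.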

Assay [17] can be described thus: qHTS RealTime-Glo MT Cell Viability Assay in HepG2 cells - 32 hour (AID 1224877). Further: nearly all actives have a fitted effect of over 55% in size. In a few lines:
as §6

Assay [18] in a line: qHTS RealTime-Glo MT Cell Viability Assay in HepG2 cells - 16 hour (AID 1224885). Further: nearly all actives have a fitted effect of over 50% in size. A digest of the protocol: as §6
Assay [19] can be described thus: A CellTox Green Cytotoxicity Assay to monitor cytotoxicity in HEK293 cells - 16 hour (AID 1224888). Further: nearly all actives have a fitted effect of over 35% in size. A digest of the protocol:
as §2

Assay [20] can be described thus: qHTS RealTime-Glo MT Cell Viability Assay in HepG2 cells - 8 hour (AID 1224873). Further: nearly all actives have a fitted effect of over 55% in size. In a few lines: as §1
On the % scale 0 is the no-effect control and ±100 the full control effect.

Consider `CC1=CCC2C(C1)C2(C)C` (configuration not stated), for which the Potency entry in [1], in assay [2], in assay [3], in [5], in [6] and in assay [7] was “inactive” in each case. Besides, the Potency entry in [8], in [10], in assay [11], in assay [12], in assay [13] and in assay [14] was “inactive” each time. In addition, the Potency result in [15] and in [16] was “inactive” throughout. For the same molecule, in [4], the max response is 1.81%. Also, the call in [9] was inactive.

On to `CCC(=O)/C=C/c1ccc(OC)cc1`, for which the Potency result in [1], in assay [2], in [3], in assay [6], in assay [17] and in assay [7] was “inactive” each time. Also, the Potency result in assay [8], in [10], in [11], in assay [12], in assay [13] and in [14] was “inactive” in each case. The Potency entry in assay [15], in assay [19] and in assay [16] was “inactive” throughout. In addition, the outcome in assay [9] and in [18] was inactive.

On to `CC(C)c1ccc2oc3nc(N)c(C(=O)O)cc3c(=O)c2c1`, for which the Potency entry in assay [1], in assay [2], in assay [3], in assay [5], in assay [6] and in [7] was “inactive” in each case. Moreover, the Potency entry in assay [8], in [10], in assay [11], in assay [12], in [13] and in assay [14] was “inactive” in each case. Also, the Potency entry in [15] and in [16] was “inactive” throughout. The max response in assay [4] is 13%. Besides, the molecule was classed as inactive in assay [9] and in assay [18].

For the molecule `O=c1[nH]c2ccccc2c(=O)n1CCCl`, the Potency entry in assay [1], in [2], in assay [5], in assay [6], in [17] and in assay [7] was “inactive” throughout. The Potency entry in [8], in assay [10], in [11], in assay [12], in assay [13] and in assay [14] was “inactive” throughout. Moreover, the Potency result in [15], in [19] and in assay [16] was “inactive” throughout. Further, the molecule was called inactive in [20] and in [18]. Moreover, the max response in assay [4] is 3.48%.

Turning to `Cc1cc(C)c(NC(=O)CN(CC(=O)O)CC(=O)O)c(C)c1Br`, the Potency result in assay [1], in assay [2], in assay [3], in assay [5], in [6] and in [7] was “inactive” each time. For the same molecule, the Potency entry in [8], in [10], in assay [11], in [12], in assay [13] and in [14] was “inactive” throughout. For the same molecule, the Potency result in assay [15], in [19] and in assay [16] was “inactive” each time. In addition, the max response in assay [4] was -1.32%. Also, the molecule was classed as inactive in [9] and in assay [18].

With `CCCC(=O)O[C@]1(C(=O)CCl)[C@@H](C)C[C@H]2[C@@H]3CCC4=CC(=O)C=C[C@]4(C)[C@@]3(F)C(=O)C[C@@]21C`, the Potency result in [1], in assay [2], in [5], in [6], in assay [17] and in assay [7] was “inactive” each time. Moreover, the Potency result in assay [8], in [10], in assay [11], in [12], in [13] and in assay [14] was “inactive” throughout. Moreover, the Potency result in assay [15], in assay [19] and in assay [16] was “inactive” each time. Further, the molecule was classed as inactive in assay [20], in assay [9] and in assay [18]. The max response in assay [4] was -19.8%.

As for `CCN1CCCC1CNC(=O)c1cc(S(N)(=O)=O)ccc1OC` (configuration not stated), the Potency entry in assay [1], in assay [2], in assay [3], in assay [5], in assay [6] and in assay [17] was “inactive” throughout. In addition, the Potency result in assay [7], in [10], in [11], in [12], in assay [15] and in assay [19] was “inactive” in each case. Moreover, the Potency entry in assay [16] is “inactive”. For the same molecule, the Potency in assay [8] was 43.6 µM (active). In addition, the result in assay [9] and in assay [18] was inactive.

As to `CCn1cc(C(=O)O)c(=O)c2cc(F)c(N3CCN(C)CC3)cc21`, the results for the activity change, negative = cytotoxic in [1], in [17] and in assay [18] were 1.6% [at 15.8 µM], 1.05% [at 15.8 µM] and 0.92% [at 15.8 µM], respectively. The cytotoxicity increase in [2] was -12.2% [at 15.8 µM]; in assay [6], -8.46% [at 15.8 µM]; in assay [8], -14.4% [at 15.8 µM]; in assay [10], -8.3% [at 15.8 µM]; in assay [12], -17.6% [at 15.8 µM]; in assay [13], -3.43% [at 15.8 µM]. For the same molecule, the activity change, negative = cytotoxicity in [3] was 4.51% [at 15.8 µM]; in assay [9], 5.85% [at 15.8 µM]; in assay [14], 2.21% [at 15.8 µM]; in assay [15], 7.74% [at 15.8 µM]; in [16], 5.05% [at 15.8 µM]. In [4], the max response was -1.49%. Also, the values for the cytotoxicity in assay [7] and in assay [11] were -13.3% [at 15.8 µM] and -1.13% [at 15.8 µM], respectively. Moreover, the activity change in assay [19] is -0.608% [at 15.8 µM, stronger effect = higher value].

For the molecule `COc1ccc(COC=O)cc1`, the Potency result in [1], in assay [2], in assay [3], in [5], in assay [6] and in assay [17] was “inactive” each time. In addition, the Potency result in [7], in assay [8], in [10], in assay [11], in assay [12] and in assay [13] was “inactive” in each case. Further, the Potency entry in assay [14], in [15], in assay [19] and in [16] was “inactive” each time. The outcome in [9] and in assay [18] was inactive.

With `O=C1C(CCS(=O)c2ccccc2)C(=O)N(c2ccccc2)N1c1ccccc1` (configuration not stated), the Potency entry in [1], in assay [2], in [5], in [6], in assay [7] and in assay [8] was “inactive” throughout. In addition, the Potency entry in assay [10], in [11], in assay [12], in [13], in assay [14] and in [15] was “inactive” in each case. Moreover, the Potency entry in [19] is “inactive”. In addition, the result in assay [20], in assay [9] and in [18] was inactive. Also, the max response in assay [4] is 1.04%.

Turning to `CC/C=C\CCCCO`, the Potency entry in assay [1], in assay [2], in assay [5], in assay [6], in [17] and in assay [10] was “inactive” in each case. In addition, the Potency result in assay [13], in assay [14], in [15] and in assay [16] was “inactive” throughout. The max response in [4] was 1.83%. The result in assay [9] was inactive.

For `N[C@@H](CS)C(=O)O`, the Potency entry in assay [1], in [2], in assay [5], in [6], in assay [17] and in assay [7] was “inactive” in each case. Moreover, the Potency entry in assay [8], in assay [10], in assay [11], in assay [12], in [13] and in assay [14] was “inactive” each time. Besides, the Potency result in [15] and in assay [16] was “inactive” each time. Moreover, in assay [4], the max response was 9.81%. For the same molecule, the result in assay [9] and in assay [18] was inactive.

On to `O=C(O)Cc1cc(I)c(Oc2cc(I)c(O)c(I)c2)c(I)c1`, for which the Potency result in assay [1], in assay [3], in assay [6], in assay [17], in assay [7] and in assay [8] was “inactive” each time. The Potency result in [11], in assay [12], in assay [13], in assay [14], in [15] and in [19] was “inactive” in each case. For the same molecule, the Potency entry in assay [16] was “inactive”. The result in [20] and in [9] was inactive. In [4], the max response is 1.65%.

On to `C=CC(=O)OCCCCCC`, for which the Potency entry in [1], in [2], in assay [5], in assay [6], in assay [17] and in assay [7] was “inactive” in each case. Moreover, the Potency result in [8], in [10], in assay [11], in assay [12], in [13] and in assay [14] was “inactive” in each case. Further, the Potency result in assay [15], in assay [19] and in assay [16] was “inactive” in each case. The max response in assay [4] was -6.6%. Also, the outcome in assay [9] and in assay [18] was inactive.
